From publication PMC4336329 (PLoS ONE, 2015)
Hit rate of the full screen: of about 310,000 compounds, about 14,000 (4.5%) showed an effect of 50% or more. The effect is printed as a negative number. This is one part of a sample in which strong results are shown more often than they occur.

The compounds below were run against human ether-à-go-go-related gene (hERG) potassium channel (human, UniProt Q12809) (assay: primary screen, population patch clamp on CHO cells stably expressing hERG; higher = less effect of the substance).
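Further: peak tail current of the secondary pulse compared with the same well before compound.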

Chain of human ether-à-go-go-related gene (hERG) potassium channel (Q12809 whole entry, looked up): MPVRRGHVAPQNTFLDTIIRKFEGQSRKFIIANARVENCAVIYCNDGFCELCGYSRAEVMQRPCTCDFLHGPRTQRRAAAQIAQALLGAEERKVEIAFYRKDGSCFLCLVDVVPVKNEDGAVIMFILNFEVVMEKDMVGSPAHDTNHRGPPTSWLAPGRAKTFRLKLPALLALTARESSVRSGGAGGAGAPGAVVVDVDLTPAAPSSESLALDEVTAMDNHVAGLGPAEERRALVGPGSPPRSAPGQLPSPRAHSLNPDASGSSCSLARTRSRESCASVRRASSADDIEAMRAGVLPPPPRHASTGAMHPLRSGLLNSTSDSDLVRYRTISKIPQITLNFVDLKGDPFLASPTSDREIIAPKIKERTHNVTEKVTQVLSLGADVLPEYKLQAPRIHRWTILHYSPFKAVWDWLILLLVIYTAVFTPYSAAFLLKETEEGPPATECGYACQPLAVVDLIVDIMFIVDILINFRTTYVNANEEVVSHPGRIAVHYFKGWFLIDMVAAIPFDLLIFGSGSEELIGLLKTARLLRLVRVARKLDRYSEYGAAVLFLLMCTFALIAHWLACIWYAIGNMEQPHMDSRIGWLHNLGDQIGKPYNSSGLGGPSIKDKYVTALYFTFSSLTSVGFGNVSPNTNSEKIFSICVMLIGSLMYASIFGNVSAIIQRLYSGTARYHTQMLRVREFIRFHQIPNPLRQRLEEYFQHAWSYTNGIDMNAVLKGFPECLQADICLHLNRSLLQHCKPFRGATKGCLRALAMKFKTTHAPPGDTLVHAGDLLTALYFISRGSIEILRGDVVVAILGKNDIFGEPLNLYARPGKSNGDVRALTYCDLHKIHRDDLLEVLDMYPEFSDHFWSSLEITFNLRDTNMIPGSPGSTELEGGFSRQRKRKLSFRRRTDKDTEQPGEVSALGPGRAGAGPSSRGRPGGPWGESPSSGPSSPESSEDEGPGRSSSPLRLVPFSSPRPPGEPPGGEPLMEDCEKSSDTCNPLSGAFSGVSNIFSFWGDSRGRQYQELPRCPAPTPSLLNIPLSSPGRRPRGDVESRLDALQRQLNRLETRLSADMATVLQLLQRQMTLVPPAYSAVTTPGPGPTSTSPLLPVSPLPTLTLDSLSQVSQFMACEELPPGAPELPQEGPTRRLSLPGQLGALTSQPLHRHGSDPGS

SMILES | hERG current change (%, negative = inhibition) at 10uM
Cc1ccc(S(=O)(=O)NNC(=O)c2cccs2)c(C)c1 | 14.4%
Cc1noc(C)c1S(=O)(=O)NCc1ccc(CN(C)C)cc1.Cl | 6.09%
CCN(CC)c1ccc(C2C(C(=O)OCCOC)=C(C)NC3=C2C(=O)CCC3)cc1 (centres unmarked) | -5.24%
O=C(C1CCCCC1)N1CCN(c2ccnc3cc(Cl)ccc23)CC1 | -66.1%
CC1(C)N=C2C(=[N+]1[O-])CCC/C2=N\O | 11.6%
O=C(Nc1ccc(Cl)cc1)c1ccc(Br)cc1F | 14.4%
COc1ccc(CC(=O)Nc2ccc(-c3ccc4nnc(C)n4n3)cc2)cc1OC | 2.72%
COC(=O)C1=NNC2(c3ccc(C)cc3)C(=O)N(c3ccc(C)cc3)C(=O)C12 (centres unmarked) | 16.5%
COC(=O)c1ccc2c(=O)[nH]c(CCl)nc2c1 | 10.7%
Cc1cccc(S(=O)(=O)NNC(=O)c2cc(-c3ccc(F)cc3)nc3ccccc23)c1 | 28.5%
CCOC(=O)C1CCN(Cc2ccccc2C)CC1 | 0.665%
CCCCC(c1nnnn1Cc1ccco1)N1CCN(C(=O)c2ccco2)CC1.Cl (centres unmarked) | -51.8%
COC(=O)CSc1nsc(SCC(=O)OC)c1C#N | 5.34%
COc1ccc(N2CCN(c3ccc4nnc(CCC(=O)Nc5ccc(C)cc5)n4n3)CC2)cc1 | -70.1%
COc1ccc(CNC(=O)C2COc3ccccc3O2)c(OC)c1 (centres unmarked) | -26.4%
COCCN(C)Cc1nc(C(c2ccccc2)c2ccccc2)no1 | 3.28%
CCN(CC)Cc1cc2ccccc2c2c1COC2 | -44.1%
Nc1cc(=O)nc(SCC(=O)Nc2cccc3ccccc23)n1CCc1ccccc1 | -7.07%
Cc1cccc(CN2CCN(CC(=O)NCc3ccc(F)cc3)C2=O)c1 | -13.6%
CCCCC(CC(C)O)c1n[nH]c(=S)n1-c1ccccc1 (centres unmarked) | 3.1%
O=C(COc1ccc(C(=O)c2ccccc2)cc1)NC1CCCCCC1 | -21.9%
COc1ccc(S(=O)(=O)N2CCCC(N(C)CCc3ccccc3)C2)cc1OC (centres unmarked) | -66.5%
CN1CCN(C2Cc3cc(Cl)ccc3Sc3cc(F)ccc32)CC1.CS(=O)(=O)O (centres unmarked) | -38.2%
O=[n+]1c2c(n([O-])c3cc(F)c(F)cc31)CCCC2 | 10.2%
O=C(CS(=O)c1cccc(C(F)(F)F)c1)Nc1ccc(Cl)cc1Cl (centres unmarked) | 8.83%
Cc1ccc(C(=O)N2CCN(c3ncccn3)CC2)cc1 | 12.6%
COC(=O)CC1(CC(=O)OC)C(=O)N(c2ccccc2)C(=O)N(c2ccccc2)C1=O | 11.7%

SMILES | hERG current change (%, negative = inhibition) at 10uM
CCC(=O)Nc1ccc2c(c1)nc(CCN1CCC(C)CC1)n2C | 1.48%
Cc1ccccc1OCC(=O)N/N=C/c1cccn1C | 7.04%
CCCCn1nnc(NC(=O)c2ccc(-c3cccc([N+](=O)[O-])c3)o2)n1 | -68.5%
Cc1nn(C)c(C)c1S(=O)(=O)N1CCCC(C(=O)N2CCN(c3ccc(Cl)cc3)CC2)C1 (centres unmarked) | -70.4%
COc1ccccc1N(C)S(=O)(=O)c1ccc(C(=O)NC(C)c2ccccc2)cc1 (centres unmarked) | -43.7%
Cc1ccc(C2=NN(CC(=O)NCCN(C)C)C(=O)CC2)cc1 | -44.9%
CCN1CCC(Nc2ccnc3cc(Cl)ccc23)CC1 | -40.5%
O=C(CN(C(=O)CCC(=O)Nc1nccs1)c1ccc(F)cc1)NCc1ccc(F)cc1 | 16.8%
CNC(=O)c1cc2c(=O)n3cc(C)ccc3nc2n(C(C)C)c1=N | -77.1%
COC(=O)CN1C(c2ccc(Cl)cc2)=Nc2ccc(Cl)cc2C1c1ccccc1 (centres unmarked) | -17.7%
O=C(NCC1CCCO1)c1ccc(Oc2ccc([N+](=O)[O-])cc2)cc1 (centres unmarked) | -60.8%
O=C(Cn1ccsc1=NC(=O)c1ccco1)c1ccccc1 | -6.93%
Cc1ccc(-n2cccn2)c(CN2CCCC(C(=O)c3sccc3C)C2)c1 (centres unmarked) | -85.4%
COc1cc(C(=O)OCC(=O)c2cc(C)n(CC3CCCO3)c2C)cc(OC)c1C (centres unmarked) | -68%
O=C(Nc1ccccc1N1CCOCC1)c1ccc([N+](=O)[O-])o1 | -17.9%
Cc1ccc(Nc2c(-c3ccccn3)nc3cccc(C)n23)cc1 | 10.1%
COc1ccc(S(=O)(=O)CCC(=O)Nc2c(C)cccc2C)cc1 | 23%
CCOc1ccc2nc(NC(=O)c3ccccn3)sc2c1 | 6.42%
COc1cccc(C(c2nnnn2Cc2ccccc2)N2CCN(C3CCCC3)CC2)c1OC.Cl (centres unmarked) | -32%
CCOC(=O)c1c(-c2ccccc2)csc1NC(=O)/C(C#N)=C/c1ccc(O)c(OC)c1 | -7.1%
CC(C)c1ccc(CNC(=O)C(=O)NCC2CCCO2)cc1 (centres unmarked) | 7.73%
COc1ccc(-n2c(CN3CCOCC3)nc3ccccc3c2=O)c(OC)c1 | 22.9%
CC1CCc2ccc(F)cc2N1S(=O)(=O)c1cccs1 (centres unmarked) | 2.36%
CCC1(c2ccc(C)cc2)NC(=O)N(CC(=O)Nc2cccc(S(=O)(=O)N3CCCC3)c2)C1=O (centres unmarked) | 0.0785%
CCn1c(SCC(N)=O)nc2sc3c(c2c1=O)CCCC3 | 1.24%
C[C@H]1CCC(=O)N(CCSc2ccc(Br)cc2)CC1 | -23.8%
